Experimental findings from PubChem BioAssay (NCI) are described below.

Holding throughout (assay): NCI-60 one-dose screen, 48 h (100 = growth as untreated, 0 = no growth, -100 = all killed)
Holding throughout (details): 10 µM unless noted

In assay [1] the test system is SR leukemia.
The subject of assay [2] is OVCAR-8 ovarian.
Assay [3] has as its system OVCAR-5 ovarian.
Assay [4] deals with SK-OV-3 ovarian.
Assay [5] deals with IGROV1 ovarian.
In assay [6] the test system is OVCAR-3 ovarian.
Assay [7] deals with HS 578T breast.
The subject of assay [8] is NCI/ADR-RES ovarian.
The test system of assay [9] is T-47D breast.
For assay [10], the system named is BT-549 breast.
For assay [11], the system named is MDA-MB-435 melanoma.
The subject of assay [12] is SW-620 colon.
Assay [13] concerns HCT-116 colon.
Assay [14] concerns HCC-2998 colon.
Assay [15] concerns KM12 colon.
The test system of assay [16] is OVCAR-4 ovarian.
For assay [17], the system named is MCF7 breast.

Compounds without any hit were thinned out: in the full panel of roughly 83,000, 20% have a hit.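 Percent growth is the endpoint: 0 to 100 indicates growth inhibition (40 means 60% inhibition), 0 means no net growth, and negative values indicate cell death.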 Values without a mark were called inactive. Calls of active or inactive are those of the source. How the source made its calls: active means growth percent below 10; inactive means the rest.

Turning to `CC(=O)Nc1nc2ccc(NS(=O)(=O)c3cccc4c(N(C)C)cccc34)cc2[nH]1`, the growth in assay [1] is 24.8%; in assay [2], 85.4%; in [3], 84.4%; in assay [4], 88.1%; in assay [5], 51.5%; in [6], 41.1%. For the same compound, the growth is 52.3% in assay [7]; 97.7% in assay [8]; 74.3% in assay [9]; 61.3% in assay [10]; -28.6% (active) in assay [11]; 38.7% in assay [12]. Besides, the results for the growth in assay [13], in [14] and in [15] were 62.2%, 83.3% and 55.1%, respectively.

As to `COc1ccc(-c2nnc(-c3ccc4c(c3)nc(-c3ccncc3)n4C3CCCCC3)o2)cc1`, the growth in [1] is 46.6%; in [2], 53.5%; in [3], 102%; in [16], 61.1%; in assay [4] it was 80.4%; in assay [5] it was 73.7%. For the same compound, the growth is 67.3% in [6]; 68.6% in [7]; 56.9% in assay [8]; 30.8% in [9]; 54.6% in assay [10]; 75.9% in assay [11]. The growth in [12] was 95.9%; in [17], 65.6%; in assay [13] it was 62.3%; in assay [15], 71.9%.

Consider `c1ccc(CNc2c3ccccc3nc3ccccc23)cc1`, for which the growth in assay [1] is 11.7%; in assay [2] it was 26.1%; in [3] it was 45.7%; in [16], 43.2%; in assay [4], 46.7%; in [5], 29.8%. Also, the growth in assay [6] was 51.7%; in [7], 56.1%; in assay [8] it was 37.6%; in assay [9] it was 37.7%; in [10], 72.8%; in assay [11], 42.8%. Further, the growth in assay [12] was 24.5%; in [17] it was 12%; in assay [13] it was 8.4% (active); in [14], 38.2%; in [15] it was 30.5%.

Turning to `N#Cc1nc(-c2ccccc2)oc1S(=O)(=O)N1CCOCC1`, the growth was 1.09% (active) in assay [1]; 59.8% in assay [2]; 103% in [3]; 84.2% in [16]; 103% in assay [4]; 88.5% in assay [5]. Further, the growth in assay [6] was 15%; in assay [7], 107%; in assay [8] it was 98.7%; in assay [9], 65.4%; in [10], 86.6%; in assay [11], 89.4%. For the same compound, the growth was 56.6% in assay [12]; 32.5% in assay [17]; 19.9% in [13]; 104% in assay [14]; 97.8% in assay [15].

Consider `C=CCn1c(SCC(=O)NCc2cc(C)c(O)c(C)c2)nc2ccc(Cl)cc2c1=O`, for which the growth in assay [1] is -34.1% (active); in assay [2], 106%; in assay [3], 88.4%; in [16], 86.2%; in assay [4], 109%; in assay [5], 65%. In addition, the growth in assay [6] was 101%; in [7], 98.7%; in assay [8], 97.1%; in assay [9], 103%; in assay [10] it was 113%; in assay [11], 107%. Also, the growth in [12] was 102%; in [17], 91.3%; in assay [13], 102%; in [14], 110%; in [15], 104%.

Take `CCn1c(SCC(=O)c2ccc(Br)cc2)nnc1-c1ccncc1`: the growth was 98.3% in assay [1]; 109% in [2]; 108% in [3]; 101% in assay [16]; 118% in [4]; 115% in assay [5]. In addition, the growth was 106% in assay [6]; 105% in assay [7]; 107% in [8]; 105% in assay [9]; 116% in [10]; 102% in assay [11]. Further, the figures for the growth in assay [12], in [13] and in assay [15] were 102%, 105% and 106%, respectively.

With `COc1ccc(N2CCC(=O)NC2=S)cc1`, the growth in assay [1] is 116%; in assay [2], 106%; in assay [3], 102%; in assay [16], 106%; in [4] it was 103%; in assay [5] it was 108%. The growth is 109% in assay [6]; 98.7% in [7]; 98% in assay [8]; 102% in [9]; 101% in [10]; 109% in assay [11]. In addition, the growth was 96.8% in assay [12]; 95.2% in assay [17]; 105% in [13]; 95.9% in assay [14]; 106% in assay [15].

For `O=C(Nc1cc(Cl)ccc1O)c1ccc(Nc2ccnc(C(F)(F)F)c2)cc1`, the growth in [1] was 23.7%; in [2], 51.8%; in [3], 86.4%; in [16], 43.3%; in assay [4], 64.1%; in assay [5], 36%. Besides, the growth in assay [6] is 14.3%; in assay [7], 49.9%; in assay [8], 35.1%; in [9], 4.61% (active); in assay [10] it was 34.5%; in assay [11] it was 51.9%. The growth was 40.2% in assay [12]; 22.3% in assay [17]; 16% in assay [13]; 35.1% in assay [14]; 22.4% in assay [15].

Take `C=C(C)[C@@H]1CC[C@]2(C(=O)O)CC[C@]3(C)[C@H](CC[C@@H]4[C@@]5(C)C[C@@H](Cc6cn(CCO[C@@H]7O[C@H](COC(C)=O)[C@H](OC(C)=O)[C@H](OC(C)=O)[C@H]7OC(C)=O)nn6)[C@H](O)C(C)(C)[C@@H]5CC[C@]43C)[C@@H]12`: the growth in assay [1] is 48.2%; in [2] it was 77.8%; in assay [3], 97.3%; in assay [16], 72.8%; in assay [4] it was 80.8%; in assay [5] it was 59.3%. Besides, the growth was 67% in [6]; 51.9% in assay [7]; 91.8% in assay [8]; 51.6% in [9]; 42.7% in assay [10]; 94.2% in assay [11]. Further, the growth in assay [12] is 77.1%; in assay [17], 47.1%; in assay [13] it was 44.7%; in assay [14] it was 81.5%; in [15], 55.9%.

As to `O=c1oc2ccc([N+](=O)[O-])cc2cc1Br`, the growth in assay [1] is 85%; in [2] it was 100%; in [3] it was 109%; in [16], 109%; in assay [4], 106%; in assay [5], 119%. Besides, the growth in [6] is 111%; in assay [7], 106%; in assay [8] it was 108%; in assay [9], 101%; in assay [10] it was 112%; in assay [11] it was 104%. Moreover, the growth in assay [12] was 98.1%; in assay [17], 97.7%; in [13] it was 105%; in assay [14], 114%; in assay [15] it was 107%.

`Cc1ccc(Sc2nnc(/N=C3\C(=O)Nc4ccccc43)s2)cc1`: the growth is 91.4% in [1]; 101% in assay [2]; 102% in [3]; 113% in assay [16]; 110% in [4]; 88.6% in [5]. In addition, the growth in assay [6] was 106%; in assay [7], 97.5%; in [8], 101%; in [9], 107%; in assay [10], 116%; in [11] it was 103%. Also, the growth is 96.2% in [12]; 101% in assay [17]; 104% in [13]; 116% in assay [14]; 98.1% in assay [15].
